This note sets out measurements from PubChem BioAssay (Tox21).

The nature of experiment [1]: Nuclear factor erythroid 2-related factor 2/antioxidant responsive element (Nrf2/ARE) small molecule agonists: qHTS cell viability counter screen in human keratinocytes (AID 1919968; active means well fitted curve in the direction sought with a large enough effect in the repeat runs; an effect the other way counts as inactive or inconclusive; further: nearly all actives have a fitted effect of over 55% in size; further: potency means the concentration at half of the fitted maximal effect). The method, boiled down:
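Cytotoxicity was multiplexed with the Nrf2/ARE luciferase assay in the same wells. Stably transfected HaCaT keratinocytes were treated with test compounds for 23 h at 37 C. Cell viability was then measured by CellTiter-Fluor fluorescence.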

A short description of experiment [2]: Nuclear factor erythroid 2-related factor 2/antioxidant responsive element (Nrf2/ARE) small molecule agonists: luciferase reporter gene qHTS assay in human keratinocytes (AID 1919969). Further: nearly all actives have a fitted effect of over 35% in size. Further: potency means the concentration at half of the fitted maximal effect. For orientation: Reporter assays use an easily measured gene product as a stand-in for the process of interest.
The target of experiment [3] is Gonadotropin-releasing hormone receptor (Homo sapiens) (UniProt P30968). The experiment can be described thus: Human gonadotropin-releasing hormone receptor (GnRHR) small molecule agonists, calcium flux assay in GnRHR-HEK293 cells (AID 1920063). Further: nearly all actives have a fitted effect of over 35% in size. Further: potency means the concentration at half of the fitted maximal effect. Summed up:
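Agonist activity was measured as intracellular calcium flux in HEK293 cells engineered to stably express human GnRHR. After dye loading for 1 hour at 37 C, compounds in DMSO were added and fluorescence was followed for 3 minutes.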
For orientation: Calcium flux is commonly read through the fluorescence of an indicator in the cells.

Experiment [4] concerns the target KiSS-1 receptor (Homo sapiens) (UniProt Q969F8). Nature of the experiment: Human kisspeptin (KISS1R) small molecule agonists, calcium flux assay in KISS1R-HEK293 cells (AID 1920064; active means well fitted curve in the direction sought with a large enough effect in the repeat runs; an effect the other way counts as inactive or inconclusive). The method, boiled down: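 Agonist activity is monitored as intracellular calcium rise in engineered HEK293 cells carrying human KISS1R. Cells are dye-loaded for 1 h at 37 C before compound addition, and fluorescence is recorded for 3 min.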

Experiment [5] in a line: p53 small molecule agonists, cell-based qHTS assay with human liver microsomes: qHTS cell viability counter screen (AID 1963579). Further: nearly all actives have a fitted effect of over 45% in size. The method, boiled down:
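Cytotoxicity counter screen: p53RE-bla, 4,000 cells/well; 5 h settle, 37 C/5% CO2; cpd + HLM 0.5 mg/mL + NADPH 0.5 mg/mL (final); 16 h, 37 C; CellTiter-Glo, 30 min RT, luminescence.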
In general terms: qHTS replaces the single test concentration by a dilution series.

The nature of experiment [6]: p53 small molecule agonists, cell-based qHTS assay with rat liver microsomes: qHTS cell viability counter screen (AID 1963580). Further: nearly all actives have a fitted effect of over 45% in size. Summed up: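 Counter screen for cytotoxicity under metabolic activation: rat liver microsomes and NADPH, 0.5 mg/mL final each, added with compounds to p53RE-bla HCT-116 cells; 16 h at 37 C, then ATP luminescence read.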
Experiment [7] is described as follows: p53 small molecule agonists, cell-based qHTS assay: qHTS cell viability counter screen (AID 1963581). Further: nearly all actives have a fitted effect of over 45% in size. The method, boiled down:
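Viability was counter-screened in parallel with the p53 agonist reporter by measuring intracellular ATP luminescence in the same HCT-116 p53RE-bla wells after 16 h compound treatment at 37 C.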

The nature of experiment [8]: p53 small molecule agonists, cell-based qHTS assay (AID 1963582; active means well fitted activation curve with a large enough effect in the signal ratio in the repeat runs, not every such curve was filed as active; the % refers to the signal ratio). Summed up: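 Cells carrying a p53-responsive bla reporter are treated with test compounds for 16 h at 37 C; beta-lactamase activity is then detected with LiveBLAzer B/G FRET substrate after 2 h at room temperature.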
Experiment [9] deals with 5-hydroxytryptamine receptor 2A (Homo sapiens) (UniProt P28223). The experiment can be described thus: 5-hydroxytryptamine receptor 2A (HTR2A) small molecule antagonists, cell-based qHTS assay (AID 1963586). Further: nearly all actives have a fitted effect of over 45% in size. Summed up: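 CHO cells stably expressing human HTR2A were plated for 18 h at 37 C, then loaded with calcium dye for 1 h. Compounds were preincubated 5 min at room temperature before DOI (4 nM solution) was added. Kinetic fluorescence was read for 3 min.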
5-hydroxytryptamine receptor 2A (Homo sapiens), sequence (P28223 whole entry, looked up): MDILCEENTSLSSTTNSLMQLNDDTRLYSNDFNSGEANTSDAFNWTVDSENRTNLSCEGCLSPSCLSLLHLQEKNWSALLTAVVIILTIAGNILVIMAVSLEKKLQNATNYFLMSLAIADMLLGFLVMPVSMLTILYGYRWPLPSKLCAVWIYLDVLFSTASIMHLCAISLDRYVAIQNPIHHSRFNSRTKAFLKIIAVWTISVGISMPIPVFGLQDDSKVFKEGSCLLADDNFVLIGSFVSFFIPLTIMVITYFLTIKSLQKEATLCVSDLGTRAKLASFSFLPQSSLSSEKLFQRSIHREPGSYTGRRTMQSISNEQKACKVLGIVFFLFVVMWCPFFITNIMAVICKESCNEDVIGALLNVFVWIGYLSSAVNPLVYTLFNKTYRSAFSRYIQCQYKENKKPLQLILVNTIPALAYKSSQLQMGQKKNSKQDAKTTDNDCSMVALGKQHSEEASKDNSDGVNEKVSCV

For experiment [10] the target is unchanged. Nature of the experiment: 5-hydroxytryptamine receptor 2A (HTR2A) small molecule agonists, cell-based qHTS assay (AID 1963587). Further: nearly all actives have a fitted effect of over 30% in size. The method, boiled down:
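HTR2A-CHO cells, plated 18 h at 37 C/5% CO2, dye-loaded 1 h at 37 C; compounds in DMSO added by pin tool (agonist mode). Intracellular calcium flux read as kinetic fluorescence on FDSS over 2 min at 1 s intervals.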

Experiment [11] addresses Muscarinic acetylcholine receptor M1 (Homo sapiens) (UniProt P11229). Nature of the experiment: Cholinergic receptor muscarinic 1 (CHRM1) small molecule antagonists, cell-based qHTS assay (AID 1963588). Further: nearly all actives have a fitted effect of over 40% in size. Further: potency means the concentration at half of the fitted maximal effect. The method, boiled down: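 Compounds were tested at 15 concentrations in three independent runs. Dye-loaded CHRM1-CHO cells were exposed 5 min at room temperature before stimulation by acetylcholine added at 50nM. Intracellular calcium was read kinetically on FDSS for 3 min.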

The target is the same in experiment [12]. Nature of the experiment: Cholinergic receptor muscarinic 1 (CHRM1) small molecule agonists, cell-based qHTS assay (AID 1963589). Further: nearly all actives have a fitted effect of over 35% in size. The method, boiled down:
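Cells were plated and incubated 18 h at 37 C/5% CO2, loaded with calcium dye for 1 h at 37 C, then treated with compounds in DMSO. Fluorescence was recorded kinetically at 1 sec intervals.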

Experiment [13] concerns the target Beta-2 adrenergic receptor (Homo sapiens) (UniProt P07550). Nature of the experiment: Adrenergic beta2 receptor (ADRB2) small molecule antagonists, cell-based qHTS assay (AID 1963592). Further: series mostly up to about 92 µM; nearly all actives have a fitted effect of over 50% in size. Summed up: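 Assay format: CHO-ADRB2 cells, 18-20hr seeding at 37C/5% CO2, then compound plus 1nM isoproterenol agonist mix for 0.5hr RT. Homogeneous time-resolved fluorescence cAMP detection after 1hr, expressed as 665/615 nm ratio.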

Experiment [14] deals with D(2) dopamine receptor (Homo sapiens) (UniProt P14416). The experiment can be described thus: Dopamine D2 receptor (DRD2) small molecule agonists, cell-based qHTS assay (AID 1963594). Further: nearly all actives have a fitted effect of over 35% in size. The method, boiled down: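 HEK293 cells stably expressing DRD2 were cultured 24 h at 37 C, then given Ro20-1724 (0.1 mM final) and compounds for 10 min at room temperature. NKH477 (200nM) was then added for 30 min. cAMP was read by HTRF.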
D(2) dopamine receptor (Homo sapiens), sequence (P14416 whole entry, looked up): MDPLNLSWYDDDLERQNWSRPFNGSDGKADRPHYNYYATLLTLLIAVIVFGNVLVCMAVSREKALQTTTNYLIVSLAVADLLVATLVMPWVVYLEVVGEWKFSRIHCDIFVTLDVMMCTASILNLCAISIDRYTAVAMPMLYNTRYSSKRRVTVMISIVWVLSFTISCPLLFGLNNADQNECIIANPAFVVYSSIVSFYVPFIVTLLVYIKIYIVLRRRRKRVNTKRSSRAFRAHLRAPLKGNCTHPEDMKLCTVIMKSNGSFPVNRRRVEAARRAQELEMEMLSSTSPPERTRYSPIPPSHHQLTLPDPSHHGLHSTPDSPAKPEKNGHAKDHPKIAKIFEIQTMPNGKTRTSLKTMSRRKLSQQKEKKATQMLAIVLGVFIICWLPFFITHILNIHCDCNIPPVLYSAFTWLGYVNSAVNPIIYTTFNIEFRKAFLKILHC

For experiment [15] the target is unchanged. The experiment can be described thus: Dopamine D2 receptor (DRD2) small molecule antagonists, cell-based qHTS assay (AID 1963595; active means well fitted inhibition curve with a large enough effect in the signal ratio in the repeat runs, with a control signal flat; the % refers to the signal ratio). Summed up: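 Cells were plated and grown for 24 h at 37 °C. Ro20-1724 (0.1 mM final) went in first, then compound for 10 min. NKH477 (200 nM) with quinpirole (12 nM) followed for 30 min at RT, then HTRF detection reagents for 1 h.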

Experiment [16] is described as follows: p53 small molecule agonists, cell-based qHTS assay with rat liver microsomes (AID 1963578). The method, boiled down: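 Cells carrying a p53 response element–beta-lactamase reporter were plated and rested 5 h, then dosed with compound in DMSO plus rat liver microsomes and NADPH, each at 0.5 mg/mL final. After 16 h at 37 C, LiveBLAzer substrate was added for 2 h.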

Experiment [17] is described as follows: cAMP Responsive Elements (CRE) small molecule agonists, cell-based qHTS assay (AID 1963590). The method, boiled down: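 Cells carrying a CRE-driven beta-lactamase reporter (HEK 293T) are seeded, incubated overnight (18 h), and treated with test compounds for 3 h at 37 C; reporter activity is then detected with a FRET substrate after 2 h at room temperature.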

The nature of experiment [18]: cAMP Responsive Elements (CRE) small molecule antagonists, cell-based qHTS assay (AID 1963591; active means well fitted inhibition curve with a large enough effect in the signal ratio in the repeat runs, not every such curve was filed as active; the % refers to the signal ratio). The method, boiled down:
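Cells (CRE-bla HEK 293T, DMEM with 10% dialyzed FBS and 25 mM HEPES) are seeded and incubated 18 h. Compounds are added with NKH477 agonist at 0.25 uM final for 3 h, then FRET substrate for 2 h.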

Experiment [19] concerns the target Beta-2 adrenergic receptor (Homo sapiens) (UniProt P07550). Nature of the experiment: Adrenergic beta2 receptor (ADRB2) small molecule agonists, cell-based qHTS assay (AID 1963593).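 Further: CHO cells stably overexpressing human ADRB2.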 The method, boiled down:
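CHO cells stably over-expressing ADRB2 were plated overnight at 37C, then dosed with compounds plus a stimulation mix containing 100uM IBMX and 25uM Ro-20-1724 for 0.5hr at room temperature. cAMP was measured by HTRF competition, 1hr.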

The structures appear in SMILES notation. Unmarked numbers belong to inactive results. Results filed as inconclusive are left out. Active and inactive are the calls of the source. Unless noted, the call rests on the fitted dose curve.

KiSS-1 receptor (Homo sapiens), sequence (Q969F8 whole entry, looked up): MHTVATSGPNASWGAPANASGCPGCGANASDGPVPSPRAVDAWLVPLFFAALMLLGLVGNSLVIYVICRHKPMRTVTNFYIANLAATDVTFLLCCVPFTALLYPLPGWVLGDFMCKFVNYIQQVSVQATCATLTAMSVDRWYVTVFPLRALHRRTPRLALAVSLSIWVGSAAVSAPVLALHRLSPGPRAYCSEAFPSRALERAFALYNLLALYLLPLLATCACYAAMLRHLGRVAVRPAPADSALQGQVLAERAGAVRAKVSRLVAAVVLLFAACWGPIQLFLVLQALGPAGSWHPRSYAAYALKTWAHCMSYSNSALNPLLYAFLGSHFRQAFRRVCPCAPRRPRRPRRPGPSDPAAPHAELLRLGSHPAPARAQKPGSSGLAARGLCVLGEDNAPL
Beta-2 adrenergic receptor (Homo sapiens), sequence (P07550 whole entry, looked up): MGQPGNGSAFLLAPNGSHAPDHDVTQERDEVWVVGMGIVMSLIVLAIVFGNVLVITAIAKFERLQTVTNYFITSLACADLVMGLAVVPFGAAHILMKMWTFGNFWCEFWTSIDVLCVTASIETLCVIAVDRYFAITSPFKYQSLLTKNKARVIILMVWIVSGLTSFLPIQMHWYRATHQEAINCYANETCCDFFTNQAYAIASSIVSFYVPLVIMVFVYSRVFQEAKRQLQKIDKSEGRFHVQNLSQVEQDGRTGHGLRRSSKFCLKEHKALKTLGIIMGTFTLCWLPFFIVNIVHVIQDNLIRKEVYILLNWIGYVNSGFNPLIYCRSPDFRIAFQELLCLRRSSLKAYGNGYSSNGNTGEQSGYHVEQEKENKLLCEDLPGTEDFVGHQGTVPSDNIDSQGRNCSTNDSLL
Gonadotropin-releasing hormone receptor (Homo sapiens), sequence (P30968 whole entry, looked up): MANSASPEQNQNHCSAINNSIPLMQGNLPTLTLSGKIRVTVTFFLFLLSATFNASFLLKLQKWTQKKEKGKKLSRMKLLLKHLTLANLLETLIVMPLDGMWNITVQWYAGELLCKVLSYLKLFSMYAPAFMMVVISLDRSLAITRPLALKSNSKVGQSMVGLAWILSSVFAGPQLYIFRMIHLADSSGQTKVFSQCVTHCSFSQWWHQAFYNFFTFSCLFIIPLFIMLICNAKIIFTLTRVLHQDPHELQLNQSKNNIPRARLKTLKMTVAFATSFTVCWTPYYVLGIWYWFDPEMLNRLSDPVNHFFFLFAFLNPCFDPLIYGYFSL
Muscarinic acetylcholine receptor M1 (Homo sapiens), sequence (P11229 whole entry, looked up): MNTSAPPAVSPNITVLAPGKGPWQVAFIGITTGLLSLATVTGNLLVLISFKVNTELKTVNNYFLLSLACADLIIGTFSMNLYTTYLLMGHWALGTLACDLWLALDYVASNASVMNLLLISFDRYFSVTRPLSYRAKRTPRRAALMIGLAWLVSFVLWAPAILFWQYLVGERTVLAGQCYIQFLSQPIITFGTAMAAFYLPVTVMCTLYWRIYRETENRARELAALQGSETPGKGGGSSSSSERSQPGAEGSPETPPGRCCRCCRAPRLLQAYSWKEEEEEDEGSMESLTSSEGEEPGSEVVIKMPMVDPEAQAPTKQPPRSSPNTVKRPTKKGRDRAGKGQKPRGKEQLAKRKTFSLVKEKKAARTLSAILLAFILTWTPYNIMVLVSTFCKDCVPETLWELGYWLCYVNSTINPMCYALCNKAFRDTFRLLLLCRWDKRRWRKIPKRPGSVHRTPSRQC

For `CC(C)OC(=O)C(C)N(C(=O)c1ccccc1)c1ccc(F)c(Cl)c1` (stereo unspecified), the Potency entry in [1], in [2], in experiment [3], in experiment [5], in [6] and in experiment [7] was “inactive” each time. Moreover, the Potency entry in [8], in experiment [9], in experiment [10], in experiment [11], in experiment [12] and in [13] was “inactive” throughout. The Potency entry in experiment [14] and in [15] was “inactive” in each case. Moreover, in experiment [4], the result was inactive.
In the case of `CC/C=C\CCOC(=O)c1ccccc1O`, the Potency entry in [1], in [2], in experiment [3], in experiment [16], in [7] and in [8] was “inactive” throughout. The Potency result in experiment [9], in experiment [10], in experiment [11], in [12], in experiment [17] and in experiment [18] was “inactive” throughout. Further, the Potency result in experiment [13], in experiment [19], in [14] and in [15] was “inactive” in each case. The outcome in experiment [4] was inactive.
Consider `CCC(O)C(C)(C)C` (stereo unspecified), for which the Potency result in experiment [1], in experiment [2], in experiment [3], in [16], in experiment [5] and in [7] was “inactive” in each case. Also, the Potency entry in experiment [8], in experiment [9], in experiment [10], in [11], in experiment [12] and in experiment [18] was “inactive” throughout. Besides, the Potency result in experiment [13] and in [14] was “inactive” throughout. The outcome in experiment [4] was inactive.
`COc1ccc(-c2coc3cc(O)ccc3c2=O)cc1`: the Potency entry in [1], in experiment [2], in [3], in experiment [6], in [7] and in experiment [8] was “inactive” in each case. Besides, the Potency result in experiment [9], in experiment [10], in experiment [11], in experiment [12], in experiment [13] and in [19] was “inactive” in each case. For the same compound, the Potency result in experiment [14] and in experiment [15] was “inactive” in each case. In addition, the result in experiment [4] was inactive.
For `Clc1ccc(C(Cn2ccnc2)OCc2c(Cl)cccc2Cl)c(Cl)c1` (stereo unspecified), the Potency in [1] is 23.7 µM (active); in experiment [2], 11.9 µM (active); in experiment [11], 11.6 µM (active). Also, the Potency entry in [3], in experiment [5], in experiment [6], in experiment [12], in experiment [17] and in [13] was “inactive” in each case. In addition, the Potency result in experiment [19], in experiment [14] and in experiment [15] was “inactive” each time. In [4], the result was inactive.
For `CC1(c2ccccc2)OC(C(=O)O)=CC1=O` (stereo unspecified), the Potency result in [1], in experiment [2], in experiment [3], in experiment [16], in experiment [6] and in experiment [7] was “inactive” each time. For the same compound, the Potency result in [8], in experiment [10], in experiment [11], in [12], in [17] and in experiment [18] was “inactive” throughout. For the same compound, the Potency result in experiment [13], in experiment [19], in experiment [14] and in experiment [15] was “inactive” throughout. For the same compound, in [4], the result was inactive.
Consider `C[C@H](CCC(=O)NCC(=O)O)[C@H]1CC[C@H]2[C@@H]3[C@H](O)C[C@@H]4C[C@H](O)CC[C@]4(C)[C@H]3C[C@H](O)[C@]12C`, for which the Potency result in experiment [1], in experiment [2], in [3], in experiment [7], in [8] and in experiment [9] was “inactive” each time. For the same compound, the Potency result in experiment [10], in experiment [11], in experiment [12], in [17], in [18] and in [13] was “inactive” throughout. Moreover, the Potency result in [14] and in experiment [15] was “inactive” throughout. Besides, in experiment [4], the result was inactive.
Regarding `Oc1ccc(C(O)CNCCCCCCNCC(O)c2ccc(O)c(O)c2)cc1O` (stereo unspecified), the Potency result in experiment [1], in [2], in [16], in [6], in experiment [7] and in [8] was “inactive” in each case. The Potency entry in experiment [9], in experiment [11], in [12], in experiment [18], in experiment [13] and in experiment [14] was “inactive” throughout. In addition, the Potency in experiment [3] was 0.0756 µM (active). In addition, in experiment [4], the outcome was inactive.
